This is an account of results in PubChem BioAssay (EPA / NIEHS).

Calls of active or inactive are those of the source. The calls were made as follows: active = hit-call score of the fitted dose curve at least 0.9, where 1 is the maximum; inactive = score below 0.9.

This experiment in a line: CCTE_Shafer_MEA_dev_network_spike_duration_std: CCTE's Neural Network Formation Assay for Standard Deviation of Network Spike Duration, Shafer Lab (AID 2284052).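 Also: hits are decreases in network spike duration SD versus DMSO vehicle.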 The method, then: CCTE_Shafer_MEA_dev assay is conducted using Axion Biosystems 48 well microelectrode array (MEA) plates and Maestro recording system. Each well of the MEA plate contains a grid of 16 microelectrodes embedded in the culture surface. Electrically active cells, such as neurons, can be cultured over the electrodes, and electrical activity in these cells can be recorded extracellularly. The spontaneous firing of neurons is captured from each electrode on a microsecond timescale providing both temporally and spatially precise data. […] The CCTE_Shafer_MEA_dev assay uses primary cultures of rat cortical neurons. Recordings are made on days post-plating 5, 7, 9 and 12. As these cultures mature over time, neural networks develop functional activity and form cohesive networks in which electrical activity can be highly coordinated. CCTE_Shafer_MEA_dev_network_spike_duration_std is 1 of 19 assay components of the CCTE_Shafer_MEA_dev assay. It measures the standard deviation of the duration of network spikes (temporally-clustered groups of action potential firing across multiple electrodes) during a recording in a microelectrode array (MEA) using Axion Biosystems Maestro 768 channel amplifier with the AxIS adaptive spike detector. To collapse across multiple recordings made on days post-plating 5, 7, 9 and 12, the trapezoidal area-under-the-curve of the component is calculated.Data from the assay component CCTE_Shafer_MEA_dev_network_spike_duration_std was analyzed into 1 assay endpoint. This assay endpoint, CCTE_Shafer_MEA_dev_network_spike_duration_std, was analyzed in the negative analysis fitting direction relative to DMSO as the negative control and baseline of activity. Using a type of functional reporter, gain or loss-of-signal activity can be used to understand electrical activity.
On the day prior to culture, each well was coated thoroughly with 150 uL of 0.05% polyethyleneimine (PEI, Sigma Cat P3143) in 50 mM HEPES (Sigma Cat H7523) at a pH of 8. The plate was incubated at 37C for one hour. PEI was rinsed out with 500 uL of sterile water three times. Plates were stored at 4C until the day of culture. This culture was plated at a seeding density of 1.5 x 10^5 cells/well on a 48-well MEA plate, prepared as described above. Cells were administered via a 25 uL media/laminin ([…]; Sigma Cat L2020-1MG) drop directly onto the microelectrode array, as adding the cells with the laminin results in better attachment than pre-coating with laminin. After 2 hours, an additional 475 uL of cortical media was added and the cells returned to the incubator. Exposure starts at day 0 of plating and is continued over twelve days of network development until the experiment is terminated. Cells are fed with fresh medium on DIV 5 and 9, following the recordings on those days. The entire volume of media in the well is exchanged and any vehicle or compound treatment is renewed. Complete details are found in OP-NHEERL/ISTD/SBB/TJS/2015-03-r0 (available on request, email shafer.tim@epa.gov). Measurement of the electrical activity is non-invasive, and recordings can be made from the same plate over multiple different days of the culture. In cortical neurons, this allows for the measurement of extracellular action potentials over the period during which networks form in the MEA plate.
Consider `COc1ccc(-n2nc(C(F)F)cc2-c2ccc(S(C)=O)cc2)cc1` (stereo not given), for which the compound was called inactive.
In the case of `CC[C@H](C)C(=O)O[C@H]1C[C@@H](C)C=C2C=C[C@H](C)[C@H](CC[C@@H]3C[C@@H](O)CC(=O)O3)[C@H]21` it was “inactive”; in that of `CCC(C)(C)C(=O)O[C@H]1C[C@@H](C)C=C2C=C[C@H](C)[C@H](CC[C@@H]3C[C@@H](O)CC(=O)O3)[C@H]21`, “inactive”.
Then `CC[C@H]1OC(=O)[C@H](C)[C@@H](O[C@H]2C[C@@](C)(OC)[C@@H](O)[C@H](C)O2)[C@H](C)[C@@H](O[C@@H]2O[C@H](C)C[C@H](N(C)C)[C@H]2O)[C@](C)(O)C[C@@H](C)C(=O)[C@H](C)[C@@H](O)[C@]1(C)O`, with “inactive”; and `O=C1CCC(N2C(=O)c3ccccc3C2=O)C(=O)N1` (stereo not given), with “inactive”.
As for `Nc1nc2ncc(CNc3ccc(C(=O)N[C@@H](CCC(=O)O)C(=O)O)cc3)nc2c(=O)[nH]1`, the result was inactive.
For the compound `O=P(OC(CCl)CCl)(OC(CCl)CCl)OC(CCl)CCl`, the compound was classed as inactive.
Turning to `CNCc1ccc(NC(=O)c2c[nH]c3c2C(=O)CCC3)cc1`, the outcome was inactive.
For the compound `NC(=O)NO`, the call was inactive.
In the case of `Cn1c(=O)c2c(ncn2C)n(C)c1=O` it was “inactive”.
